Results filed as inconclusive are left out. Activity calls are given as the source filed them. Calls come from the whole dose curve; as a rule, active = well fitted inhibition curve with a large enough effect; inconclusive = small, poorly fitted or top-dose-only effect; inactive = no such curve, though single readings can be large or run the other way.
Assay: qHTS Assay for Lipid Storage Modulators: Differentiation Assay against Probe and Analogs
Conditions: 3T3-L1 adipocyte differentiation, BODIPY lipid imaging, 8 d; series mostly up to 20 µM
Description: Storing lipids as a reservoir for energy or the anabolism of elementary metabolites is a common feature of probably all cells and is conserved from bacteria to humans. The universal cellular lipid storage organelle is the so-called lipid storage droplet (LD). Although ubiquitous, LDs share a simple structure composed of a hydrophobic core that harbors the storage lipids, which is shielded by a droplet-specific phospholipid monolayer to which proteins are attached. The current model of LD biogenesis involves an incorporation of the lipid core into the membrane leaflets of the endoplasmic reticulum (ER) followed by a subsequent budding-like maturation of a LD, which ultimately pinches off. Once released, LD volume can increase by localized lipogenesis or fusion of existing droplets. Storage lipids are re-mobilized enzymatically by lipase activity. Lipase regulation in the adipocyte is heavily studied and involves multiple components including catecholamine signaling, the LD-associated proteins Perilipin and comparative gene identification-58 (CGI-58) and at least two lipases named hormone sensitive lipase (HSL) and adipocyte triglyceride lipase (ATGL). LD regulation outside of the adipocyte is poorly understood and only few components are known. However, there is an urgent need to learn more about ectopic fat depots as mislocalized storage of lipids, for example in the liver or muscle, is an eminent health problem associated with insulin resistance or the metabolic syndrome. We developed a laser-scanning cytometer assay to enable 1,536-well screening and combined the results of the small molecules screen with an RNAi database based on lipid storage. […] NIH Chemical Genomics Center [NCGC] MLPCN Grant: MH085686 Assay Submitter (PI): Mathias Beller, Max-Planck-Institut fur Biophysikalische Chemie
3T3L1 cells were obtained from ATCC (CL-173). Pre-adipocyte medium (PM-1), differentiation medium (DM-2) and after adipocyte medium (AM-1) were purchased from Zen-Bio (# PM-1-L1, DM-2-L1, AM-1-L1). 200 uL of PM-1containing 3,000 cells was dispensed into each well of a 96-well plate (Corning, #3340), and the assay plates were incubated at 37 °C, 95% humidity and 5% CO2 for 3-5 days. The differentiation of pre-adipocyte to adipocyte was induced by removing the pre-adipocyte medium and replacing with 200 uL of differentiation medium. 1 uL of compounds at different concentrations dissolved in differentiation medium were added to the assay plates, along with medium exchange for differentiation to test their effects on adipocyte differentiation. The final DMSO concentration was 0.5%.Triacsin C (Sigma-Aldrich T-4540), an inhibitor of long-chain fatty acyl CoA synthetase that blocks synthesis of triglycerides, was used as a positive control for lipid under-storage. After 3 days, differentiation medium was replaced with adipocyte maintenance medium and assay plates were incubated for 5 days. Aspirated the medium, then Cells were fixed using 4% of paraformaldehyde in PBS for 30 minutes at room temperature, washed 3 times with PBS buffer. Finally, the cells were stained using 200 uL of PBS containing BODIPY lipid dye 493/530 (1:2000 dilution, Molecular Probes), Hoechst 33342 (1:1000 dilution, Life Technologies, #H3570) and CellMask deep red dye (1:10,000 dilution, Life Technologies, #H32721) with Washer dispenser EL406(Biotek). Images were acquired using InCell 2000 (GE), number of cells, number of lipids, size of lipids and cells were analysis using GE Investigator software.

| Compound | Potency |
| --- | --- |
| CCOc1ccc(CCNC(=O)c2cc3sccc3n2CCN2CCOCC2)cc1OCC | inactive |
| CCOc1ccc(CCNC(=O)c2ccc3ccccc3n2)cc1OCC | inactive |
| CCn1c(C(=O)NCCc2ccc(OC)cc2)cc2sccc21 | 12.6 µM (active) |
| CC(C)Oc1ccc(CCNC(=O)c2cc3sccc3n2Cc2ccccc2)cc1OC(C)C | 3.98 µM (active) |
| CCOc1cc(F)c(CCNC(=O)c2cc3sccc3n2Cc2ccccc2)cc1OCC | inactive |
| O=C(NC1CCCc2c1cnn2-c1cccc(O)c1)c1ccccn1 (stereo not given) | 3.16 µM (active) |
| CCOc1cc(CCNC(=O)c2cc3sccc3n2Cc2ccccc2)cc(F)c1OCC | 2.82 µM (active) |
| CCOC(=O)C1CCN(C(=O)C2(NC(=O)Nc3ccccc3Cl)CCC2)CC1 | 2.82 µM (active) |
| CCOc1ccc(CCNC(=O)c2ccnn2Cc2cccc(C)c2)cc1OCC | 2.82 µM (active) |
| CCOC(=O)C1CCN(C(=O)C(C)(C)NC(=O)Nc2ccc(-c3ccccc3)cc2)CC1 | 1.12 µM (active) |

Source: PubChem BioAssay AID652183 (National Center for Advancing Translational Sciences (NCATS), 2013)
